Measured values published in PubChem BioAssay.
Unmarked numbers belong to inactive results. For some assays here: Entries with a potency or affinity are not part of this list. Calls of active or inactive are those of the source. Unless noted, how the calls were made is not given here.

Columns and labels:
[1] = antimalarial activity against Dd2 strain (AID 2302;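 active means growth inhibition above 50% at the single 2 µM test dose, taken to imply half-maximal potency below 2 µM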;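 further: 0% = DMSO untreated growth and 100% = chloroquine plus artemisinin killed control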); details: P. falciparum Dd2 in RBCs, LDH growth readout, 72 h; at 2 µM; hits give high values
[2] = HepG2 cytotoxicity, primary screen, cytotoxicity control for P. falciparum antimalarial project, cell-based, ATP luminescence (AID 2303;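 active means inhibition above 50%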;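 further: 0% = DMSO wells and 100% = digitonin-killed cells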); details: HepG2 viability, 24-48 h, at 10 µM, hits give high values
[3] = target: L-lactate dehydrogenase (Plasmodium falciparum (isolate CDC / Honduras)) (UniProt Q27743); assay: PfLDH activity inhibition – cell lysate, 3D7 strain, counter-screen for P. falciparum growth inhibition project (AID 2304);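 further: 0% = vehicle and 100% = reference inhibitor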; details: P. falciparum 3D7 crude extract, LDH APAD/NBT absorbance; at 2 µM; hits give high values
[4] = inhibition of 3D7 malaria parasite growth – strain 3D7 (AID 2306);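 further: 0% = DMSO wells and 100% = chloroquine plus artemisinin control wells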; details: P. falciparum 3D7 erythrocytic growth, LDH absorbance, 72 h; at 2 µM; hits give high values
[5] = target: Calcium-dependent protein kinase 1 (Plasmodium falciparum (isolate 3D7)) (UniProt P62344); assay: PfCDPK1 kinase inhibitors, biochemical, TCAMS library (AID 1159585; cut-off not given, nearly all actives have IC50 up to about 0.98 µM;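 further: inhibitors leave more ATP so luminescence rises with inhibition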); details: recombinant PfCDPK1, Kinase-Glo ATP depletion luminescence
[6] = target: Plasmodium falciparum protein kinase 6 (PK6, PF3D7_1337100) (UniProt Q8IDW1); assay: PfPK6 kinase inhibitors, biochemical, TCAMS library (AID 1159586); details: recombinant PfPK6, Kinase-Glo ATP depletion luminescence
[7] = target: Protein kinase 7 (PK7), Plasmodium falciparum 3D7 (PF3D7_0213400) (UniProt Q7YTF7); assay: inhibition of Plasmodium PK7 catalytic activity – biochemical, TCAMS antimalarial set, Kinase-Glo luminescence (AID 1159587); details: recombinant PfPK7, Kinase-Glo ATP depletion luminescence
[8] = target: Calcium-dependent protein kinase 4 (Plasmodium falciparum (isolate 3D7)) (UniProt Q8IBS5); assay: PfCDPK4 kinase inhibitors, biochemical, TCAMS library (AID 1159588; cut-off not given, nearly all actives have IC50 up to about 0.91 µM); details: recombinant PfCDPK4, Kinase-Glo ATP depletion luminescence
Sequence of Calcium-dependent protein kinase 4 (Plasmodium falciparum (isolate 3D7)) (Q8IBS5 whole entry, looked up): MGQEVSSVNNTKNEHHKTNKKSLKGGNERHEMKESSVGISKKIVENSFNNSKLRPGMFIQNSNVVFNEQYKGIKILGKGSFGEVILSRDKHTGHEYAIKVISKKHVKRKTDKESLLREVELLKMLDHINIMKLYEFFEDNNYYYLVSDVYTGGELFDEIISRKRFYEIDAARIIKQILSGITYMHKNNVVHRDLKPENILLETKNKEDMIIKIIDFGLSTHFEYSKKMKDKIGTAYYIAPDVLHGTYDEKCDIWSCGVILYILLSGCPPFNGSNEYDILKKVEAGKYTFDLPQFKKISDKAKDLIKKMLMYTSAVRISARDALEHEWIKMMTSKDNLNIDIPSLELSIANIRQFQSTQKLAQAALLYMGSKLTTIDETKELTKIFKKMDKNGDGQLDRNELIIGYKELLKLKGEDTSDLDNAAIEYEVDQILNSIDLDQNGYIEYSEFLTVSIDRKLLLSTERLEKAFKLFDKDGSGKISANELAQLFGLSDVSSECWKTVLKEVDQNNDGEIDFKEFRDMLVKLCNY

Sequence of L-lactate dehydrogenase (Plasmodium falciparum (isolate CDC / Honduras)) (Q27743 whole entry, looked up): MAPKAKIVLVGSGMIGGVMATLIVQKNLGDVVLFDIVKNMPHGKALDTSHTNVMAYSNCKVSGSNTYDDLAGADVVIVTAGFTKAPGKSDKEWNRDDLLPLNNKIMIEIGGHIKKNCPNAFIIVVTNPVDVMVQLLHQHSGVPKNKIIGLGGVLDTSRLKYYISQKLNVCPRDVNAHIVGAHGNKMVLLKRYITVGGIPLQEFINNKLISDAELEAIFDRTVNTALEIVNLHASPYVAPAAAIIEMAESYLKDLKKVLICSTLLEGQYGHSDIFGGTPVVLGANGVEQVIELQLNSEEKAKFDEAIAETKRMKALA
Sequence of Calcium-dependent protein kinase 1 (Plasmodium falciparum (isolate 3D7)) (P62344 whole entry, looked up): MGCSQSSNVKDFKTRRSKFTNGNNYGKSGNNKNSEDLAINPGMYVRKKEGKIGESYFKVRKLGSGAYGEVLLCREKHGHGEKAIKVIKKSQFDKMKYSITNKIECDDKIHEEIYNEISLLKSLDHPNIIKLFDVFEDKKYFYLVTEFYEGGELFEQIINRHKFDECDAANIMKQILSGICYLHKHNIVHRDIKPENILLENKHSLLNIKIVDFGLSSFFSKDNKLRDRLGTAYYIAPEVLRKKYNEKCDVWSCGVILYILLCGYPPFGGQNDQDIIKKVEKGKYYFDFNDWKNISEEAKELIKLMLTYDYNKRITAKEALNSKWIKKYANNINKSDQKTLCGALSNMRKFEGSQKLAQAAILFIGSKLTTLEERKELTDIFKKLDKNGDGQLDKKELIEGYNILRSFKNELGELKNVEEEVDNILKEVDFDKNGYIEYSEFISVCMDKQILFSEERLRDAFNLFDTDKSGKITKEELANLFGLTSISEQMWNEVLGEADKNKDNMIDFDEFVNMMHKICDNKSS
Sequence of Plasmodium falciparum protein kinase 6 (PK6, PF3D7_1337100) (Q8IDW1 1-305): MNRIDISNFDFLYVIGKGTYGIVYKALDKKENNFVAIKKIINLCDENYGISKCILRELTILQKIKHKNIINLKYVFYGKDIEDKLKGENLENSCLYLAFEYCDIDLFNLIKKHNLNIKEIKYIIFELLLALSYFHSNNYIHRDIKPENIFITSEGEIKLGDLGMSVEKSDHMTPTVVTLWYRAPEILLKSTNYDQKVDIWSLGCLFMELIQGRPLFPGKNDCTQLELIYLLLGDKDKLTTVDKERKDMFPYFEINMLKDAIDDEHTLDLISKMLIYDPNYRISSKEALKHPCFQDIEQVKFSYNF
Sequence of Protein kinase 7 (PK7), Plasmodium falciparum 3D7 (PF3D7_0213400) (Q7YTF7 1-343): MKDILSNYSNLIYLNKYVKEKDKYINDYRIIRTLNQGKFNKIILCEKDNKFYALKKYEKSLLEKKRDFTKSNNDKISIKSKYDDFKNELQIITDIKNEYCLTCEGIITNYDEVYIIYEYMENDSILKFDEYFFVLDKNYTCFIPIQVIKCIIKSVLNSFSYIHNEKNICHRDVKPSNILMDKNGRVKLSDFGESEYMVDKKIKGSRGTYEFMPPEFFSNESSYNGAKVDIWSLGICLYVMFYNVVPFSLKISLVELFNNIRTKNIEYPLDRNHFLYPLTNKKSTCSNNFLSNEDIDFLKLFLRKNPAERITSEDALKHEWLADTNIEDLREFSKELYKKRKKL

Compound | growth inhibition [1] | inhibition [2] | inhibition [3] [%] | growth inhibition [4] | outcome [5] | outcome [6] | outcome [7] | outcome [8]
Cc1ccc2c(O)c([N+](=O)[O-])c(=O)[nH]c2c1 | -1% | 3% | -4 | 98% (active) | inactive | inactive | inactive | inactive
O=C(Nc1ccc(OC2CCN(Cc3ccc(F)cc3)CC2)cc1)c1cccs1 | 52% (active) | 6% | -2 | 84% (active) | inactive | inactive | inactive | inactive
Cc1ccc(C)c(Cn2ccc3nc(N)nc(N)c32)c1 | 3% | 65% (active) | -1 | 97% (active) | inactive | inactive | inactive | inactive
C#CCOc1ccc(N2C(N)=NC(N)=NC2(C)C)cc1 | -3% | 43% | 6 | 94% (active) | inactive | inactive | inactive | inactive
Cc1cc(C)c(S(=O)(=O)N2CCCCC(c3cccc(C(F)(F)F)c3)=N2)c(C)c1 | 95% (active) | -1% | -2 | 94% (active) | inactive | inactive | inactive | inactive
CCOC(=O)c1ccc(NC(=O)N[C@@H](Cc2ccccc2)C(=O)NC2CCN(Cc3ccc(OCCCN(C)C)cc3)C2)cc1 (stereo not given in full) | 8% | 5% | 0 | 91% (active) | inactive | inactive | inactive | inactive
COc1ccc2ncc(F)c(CCN3CCC(NCc4cc(C)c5c(c4)OCCO5)CC3)c2n1 | 67% (active) | 20% | 0 | 100% (active) | inactive | inactive | inactive | inactive
CCCCCCNC(=O)C1Cc2c([nH]c3ccccc23)C2(CCN(CCc3ccccc3)CC2)N1 (stereo not given) | 34% | 41% | 4 | 96% (active) | inactive | inactive | inactive | inactive
COc1ccc(NC(=O)c2ccc3cc4ccccc4cc3c2)cc1N1CCN(C)CC1 | 29% | 38% | 1 | 86% (active) | inactive | inactive | inactive | inactive
COc1cccc(NC(=O)Nc2ccc(-c3oc(C(=O)NCC(c4ccccc4)N(C)C)cc3-c3ccncc3)cc2)c1 (stereo not given) | 99% (active) | 6% | 2 | 101% (active) | inactive | inactive | inactive | inactive
COc1ccc2cc(C(=O)Nc3ccc4c(c3)CCN(C3CCC3)CC4)ccc2c1 | 9% | 34% | 2 | 101% (active) | inactive | inactive | inactive | inactive
CN=C(N)c1ccc(NC(=O)c2ccc(C(=O)Nc3ccc(C(N)=NC)cc3)cc2)cc1 | 91% (active) | 6% | 0 | 96% (active) | inactive | inactive | inactive | inactive
CC(C)[C@H](NC(=O)c1ccc(O)c(-c2cccc(C(F)(F)F)c2)c1)C(=O)NC1CCCc2ccccc21 (stereo not given in full) | 25% | 2% | 7 | 82% (active) | inactive | inactive | inactive | inactive
C=Cc1ccccc1C1(O)CCN(CCCCNC(=O)c2ccc(-c3ccc(C#N)cc3)cc2)CC1 | 64% (active) | 27% | 0 | 88% (active) | inactive | inactive | inactive | inactive
CCc1c(CCNCCCCCCNCCc2ccc(OC)c(OC)c2CC)ccc(OC)c1OC | 1% | 58% (active) | 0 | 100% (active) | inactive | inactive | inactive | inactive
O=C(Nc1cccc(-c2ccc(-c3nc4ccc(C(F)(F)F)cc4[nH]3)s2)c1)c1ccncc1 | 46% | 79% (active) | -13 | 99% (active) | inactive | inactive | inactive | inactive
Cn1cnc2c(SCc3ccc(OCc4ccccc4)cc3)ncnc21 | 87% (active) | 1% | -6 | 95% (active) | inactive | inactive | inactive | inactive
O=C(NC1CCN(c2ncc(C(F)(F)F)cc2Cl)CC1)c1cccs1 | 65% (active) | 15% | -1 | 84% (active) | inactive | inactive | inactive | inactive
CCC1CN2CCc3cc(OC)c(OC)cc3C2CC1CC1NCCc2cc(OC)c(OC)cc21 (stereo not given) | 98% (active) | 42% | -3 | 103% (active) | inactive | inactive | inactive | inactive
CCCNCc1ccc(-c2ccc(CN(CCOC)C(=O)CCC(=O)c3ccc(OC)c(F)c3)cc2)nc1 | 47% | 13% | -7 | 100% (active) | inactive | inactive | inactive | inactive

Compound | growth inhibition [1] | inhibition [2] | inhibition [3] [%] | growth inhibition [4] | outcome [5] | outcome [6] | outcome [7] | outcome [8]
Cc1cccc2[nH]c(-c3ccc(-c4ccc(CN5CCN(c6cnccn6)CC5)cc4)s3)nc12 | 42% | 11% | -6 | 94% (active) | inactive | inactive | inactive | inactive
CN1CCN(S(=O)(=O)c2cccc(Nc3nccc(N(C)c4ccc5c(c4)nc(NC(=O)c4cccs4)n5C)n3)c2)CC1 | 59% (active) | 25% | -6 | 99% (active) | inactive | inactive | inactive | inactive
CC(=O)c1cccc(NC(=O)NC2CCN(c3ccnc(Nc4ccc(F)cc4)n3)C2)c1 (stereo not given) | 94% (active) | 10% | -2 | 99% (active) | inactive | inactive | inactive | inactive
CCCC(C)Nc1nc(C)cc(N[C@@H](CC(C)C)C(=O)NC2CCCC2)n1 (stereo not given in full) | 22% | 6% | -2 | 85% (active) | inactive | inactive | inactive | inactive
Cn1nc(-c2ccc(NC(=O)Nc3cc(C(F)(F)F)ccc3F)c(F)c2)c2cnc(NCCCn3ccnc3)nc21 | 97% (active) | 45% | 0 | 100% (active) | inactive | inactive | inactive | inactive
O=C(N[C@@H](Cc1ccccc1)[C@H](O)CNC1CCc2ccccc2C1)c1cc(C2CCCC2)cc(N2CCCC2=O)c1 (stereo not given in full) | 76% (active) | 23% | -4 | 99% (active) | inactive | inactive | inactive | inactive
C[C@@H]1CN(c2cnn(C/C=C/c3ccc(NC(=O)c4ccc([N+](=O)[O-])cc4)cc3)c(=O)c2Cl)C[C@H](C)N1 | 38% | 22% | -3 | 96% (active) | inactive | inactive | inactive | inactive
COc1ccccc1C1CCN(C2CCC(NC(=O)/C=C/c3ccc(OC(F)(F)F)cc3)CC2)CC1 (stereo not given) | 11% | 65% (active) | -3 | 82% (active) | inactive | inactive | inactive | inactive
Cc1ccc(C(C#N)c2ccc3c(C(F)(F)F)cc(C(F)(F)F)nc3n2)cc1 (stereo not given) | 36% | 14% | 2 | 96% (active) | inactive | inactive | inactive | inactive
Cc1cc(NN=CC=Cc2ccccc2)c2ccccc2n1 | 69% (active) | 19% | 1 | 101% (active) | inactive | inactive | inactive | inactive
Cc1cccn2c(=O)c3cc(C(=O)NC4CCCCC4)c(=N)n(CCCn4ccnc4)c3nc12 | 8% | 1% | -1 | 102% (active) | inactive | inactive | inactive | inactive
O=C(/C=C/c1ccc(Cl)c(Cl)c1)NCCCCCN1CCC(NC(=O)Nc2cccc(Cl)c2)CC1 | 13% | 52% (active) | -1 | 102% (active) | inactive | inactive | inactive | inactive
O=c1cc(NCCCNCc2cc3c(Cl)cccc3s2)[nH]c2ccccc12 | 57% (active) | 6% | -7 | 102% (active) | inactive | inactive | inactive | inactive
CCCc1ccc(S(=O)(=O)NC2CCN(c3ccnc(Nc4ccc(OC)cc4)n3)C2)cc1 (stereo not given) | 45% | 42% | 0 | 89% (active) | inactive | inactive | inactive | inactive
Cc1[nH]c2ccc(O)cc2c1C1CCN(CCCCCNC(=O)/C=C/c2ccc(Cl)c(Cl)c2)CC1 | 1% | 33% | 2 | 101% (active) | inactive | inactive | inactive | inactive
O=C(Nc1ccc(C(F)(F)F)cc1)NC1CCN(c2ccnc3ccccc23)C1 (stereo not given) | 89% (active) | 13% | 0 | 102% (active) | inactive | inactive | inactive | inactive
O=S(=O)(Nc1cccc(CCN2CCC(N3CCCCC3)CC2)c1)c1ccc(Oc2ccccc2)nc1 | -4% | 8% | -2 | 99% (active) | inactive | inactive | inactive | inactive
CCCCNS(=O)(=O)c1ccc(NC(=O)c2cc([N+](=O)[O-])ccc2Cl)cc1 | 47% | 12% | -3 | 92% (active) | inactive | inactive | inactive | inactive
Nc1c(Cl)cc(C(O)CNCCCCCOCCc2ccc3occc3c2)cc1Cl (stereo not given) | 74% (active) | -2% | -1 | 99% (active) | inactive | inactive | inactive | inactive
CCOc1ccc(Br)cc1/C=C/C(=O)Nc1ccc2c(c1)CCCN(C)C2 | 17% | 40% | -1 | 90% (active) | inactive | inactive | inactive | inactive
